# According to PubChem BioAssay (EPA / NIEHS):
# Results filed as inconclusive are left out. Calls of active or inactive are those of the source. The calls were made as follows: active = hit-call score of the fitted dose curve at least 0.9, where 1 is the maximum; inconclusive = response in the unintended direction; inactive = score below 0.9.
# Assay: ATG_XTT_Cytotoxicity: Cytotoxicity Assessment in the Attagene TRANS-FACTORIAL HepG2 Assay (AID 2283584)
# How it was run: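 Transfect HepG2 with GAL4-UAS reporter units, dose compound, incubate 24 h, then measure viable cell number by XTT. Fit concentration response against DMSO baseline.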
row,SMILES,outcome
1,c1cc(C(c2ccc(OCC3CO3)cc2)C(c2ccc(OCC3CO3)cc2)c2ccc(OCC3CO3)cc2)ccc1OCC1CO1 (stereo unspecified),inactive
2,CCCCCCCC(C)=O,inactive
3,C=CC(=O)OCC(Br)CBr (stereo unspecified),inactive
4,Nc1ccc2cc3ccccc3cc2c1,inactive
5,C=CC(C)(CCC=C(C)C)OC(=O)CC(C)C (stereo unspecified),inactive
6,O=C1Nc2ccccc2C1(c1ccc(O)cc1)c1ccc(O)cc1,inactive
7,O=C1CCC(=O)N1Cl,inactive
8,CC(C)(C)C1CCCCC1=O (stereo unspecified),inactive
9,CC1(C)[C@H]2CC[C@]1(C)C(=O)C2,inactive
10,Cc1ccc2oc(=O)ccc2c1,inactive
11,CC(C)c1ccc2cc(C(C)C)ccc2c1,inactive
12,O=[N+]([O-])c1ccc(CO)cc1,inactive
13,OCCCS,inactive
14,CCCCCC/C=C/C=O,inactive
15,CC[C@H]1OC(=O)[C@H](C)[C@@H](O[C@H]2C[C@@](C)(OC)[C@@H](O)[C@H](C)O2)[C@H](C)[C@@H](O[C@@H]2O[C@H](C)C[C@H](N(C)C)[C@H]2O)[C@](C)(O)C[C@@H](C)C(=NOCOCCOC)[C@H](C)[C@@H](O)[C@]1(C)O,inactive
16,CC1(C)O[C@@H]2C[C@H]3[C@@H]4C[C@H](F)C5=CC(=O)C=C[C@]5(C)[C@@]4(F)[C@@H](O)C[C@]3(C)[C@]2(C(=O)CO)O1,inactive
17,CC(C)=CC1CC(C)CCO1 (stereo unspecified),inactive
18,NC(=O)C1CO1 (stereo unspecified),inactive

row,SMILES,outcome
1,O=CC1CC1,inactive
2,CC(=O)OC1C2(C)CCC(C2)C1(C)C (stereo unspecified),inactive
3,c1ccc2c(c1)ccc1ncccc12,inactive
4,CC(C)(C)c1n[nH]c(=O)n(N)c1=O,inactive
5,CC(CC=O)CCCC(C)(C)O (stereo unspecified),inactive
6,CCCCCC(C)O (stereo unspecified),inactive
7,C[Si](C)(C)O[Si](O)(O)O,inactive
8,Nc1ccc(Oc2ccc(N)c(N)c2)cc1,inactive
9,CCc1c(C(=O)O)c(=O)cnn1-c1ccc(Cl)cc1,inactive
10,O=C(O)C(c1ccc(Cl)cc1)c1ccc(Cl)cc1,inactive
11,COC=O,inactive
12,Cc1ccc(OC(=O)CC(C)C)cc1,inactive
13,O=c1c2ccccc2oc2ccccc12,inactive
14,C=CC(=O)OCCOC1C2CCC1C1CC=CC12 (stereo unspecified),inactive
15,C=C(C)C(=O)OCCOc1ccccc1,inactive
16,C=C(C)CCO,inactive
17,Cn1c(=O)[nH]c2ncn(C)c2c1=O,inactive
18,CCCCCCCCCCCCCCCC(=O)OCC,inactive
